# Inconclusive results are not listed. A call without a number means that no potency is given here. Calls of active or inactive are those of the source. Unless noted, calls follow the shape of the dose curve; as a rule, active = well fitted inhibition curve with a large enough effect; inconclusive = small, poorly fitted or top-dose-only effect; inactive = no such curve, though single readings can be large or run the other way.
# Test: S16 Schwann cell PMP22 intronic element firefly luciferase assay (AID 624032); also: nearly all actives have a fitted effect of over 30% in size
# Details: S16 rat Schwann cells, PMP22 element FLuc, 24 h; series mostly up to 57.5 µM
# Outline: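 Rat S16 Schwann cells stably carrying firefly luciferase driven by a PMP22 intronic element, in 10% FBS, treated 24 h at 37 C. ONE-Glo luminescence normalized to PTC124 control and DMSO (0%); curves classed by r2, magnitude and activity.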
# Potency is read from the fitted curve at half-maximal effect.
row,Compound,Potency
1,Cc1ccc(NC(=O)c2ccc(CN3CCN(C)CC3)cc2)cc1Nc1nccc(-c2cccnc2)n1,inactive
2,CN(C)CCc1c[nH]c2ccc(Cn3cncn3)cc12,inactive
3,O=C(O)CCNC(=O)c1ccc(N=Nc2ccc(O)c(C(=O)O)c2)cc1,inactive
4,O=C1c2ccccc2-c2n[nH]c3cccc1c23,inactive
5,O=C1CCc2ccc(OCCCCN3CCN(c4cccc(Cl)c4Cl)CC3)cc2N1,22.8 µM (active)
6,O=C(O)c1cccnc1Nc1cccc(C(F)(F)F)c1,inactive
7,C=CCc1cc(OC)c(O)c(C(=O)NCCO)c1,inactive
8,CCCCc1ccc2nc(NC(=O)OC)[nH]c2c1,inactive
9,COc1ccc2cc([C@H](C)C(=O)O)ccc2c1,inactive
10,CC1(C)CCC(C)(C)c2cc(NC(=O)c3ccc(C(=O)O)cc3)ccc21,0.114 µM (active)
11,Oc1ccc(OCc2ccccc2)cc1,inactive
12,Cn1c(NCCN(CCO)CCCc2ccc([N+](=O)[O-])cc2)cc(=O)n(C)c1=O,inactive
13,CCC1=C(C)CN(C(=O)NCCc2ccc(S(=O)(=O)NC(=O)NC3CCC(C)CC3)cc2)C1=O (stereo unspecified),32.2 µM (active)

# Test: S16 Schwann cell PMP22 intronic element beta-lactamase assay (AID 624044; calls by dose curve; also: nearly all actives have a fitted effect of over 15% in size)
# Details: S16 rat Schwann cells, PMP22 element beta-lactamase FRET, 24 h; series mostly up to 38.3 µM
# Outline: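 Rat S16 Schwann cells with beta-Lac driven by a PMP22 intronic element, compound-treated 24 h at 37 °C. LiveBLAzer FRET B/G read: 460 nm normalized to potassium clavulanate vs DMSO; 535 nm FRET as viability; concentration-effect curves classified.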
row,Compound,Potency
1,O=C1c2ccccc2-c2n[nH]c3cccc1c23,inactive
2,O=C1CCc2ccc(OCCCCN3CCN(c4cccc(Cl)c4Cl)CC3)cc2N1,inactive
3,COC1=C(OC)C(=O)C(CCCCCCCCCCO)=C(C)C1=O,inactive
4,CCCCc1ccc2nc(NC(=O)OC)[nH]c2c1,0.239 µM (active)
5,Cc1nc2n(c(=O)c1CCN1CCC(c3noc4cc(F)ccc34)CC1)CCCC2,inactive
6,CC1(C)CCC(C)(C)c2cc(NC(=O)c3ccc(C(=O)O)cc3)ccc21,inactive
7,Oc1ccc(OCc2ccccc2)cc1,6.73 µM (active)
8,CCC1=C(C)CN(C(=O)NCCc2ccc(S(=O)(=O)NC(=O)NC3CCC(C)CC3)cc2)C1=O (stereo unspecified),inactive

# From PubChem BioAssay (NCATS)
